# Measurements taken from PubChem BioAssay (EPA / NIEHS).
# Records with an inconclusive call do not appear. Calls of active or inactive are those of the source. Rule for the calls: active = hit-call score of the fitted dose curve at least 0.9, where 1 is the maximum; inconclusive = response in the unintended direction; inactive = score below 0.9.
# Tests used:
# [1] = target: Estrogen receptor (Homo sapiens) (UniProt P03372); assay: OT_ER_ERaERa_1440: Odyssey Thera (OT) 24-hour HEK293T Protein-Complementation Assay for Estrogen Receptor-alpha/-alpha Homodimer (AID 2283349);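 note: hits raise fluorescence above DMSO for agonists and antagonists alike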
# Estrogen receptor (Homo sapiens), sequence (P03372 whole entry, looked up, the tested form may be a part): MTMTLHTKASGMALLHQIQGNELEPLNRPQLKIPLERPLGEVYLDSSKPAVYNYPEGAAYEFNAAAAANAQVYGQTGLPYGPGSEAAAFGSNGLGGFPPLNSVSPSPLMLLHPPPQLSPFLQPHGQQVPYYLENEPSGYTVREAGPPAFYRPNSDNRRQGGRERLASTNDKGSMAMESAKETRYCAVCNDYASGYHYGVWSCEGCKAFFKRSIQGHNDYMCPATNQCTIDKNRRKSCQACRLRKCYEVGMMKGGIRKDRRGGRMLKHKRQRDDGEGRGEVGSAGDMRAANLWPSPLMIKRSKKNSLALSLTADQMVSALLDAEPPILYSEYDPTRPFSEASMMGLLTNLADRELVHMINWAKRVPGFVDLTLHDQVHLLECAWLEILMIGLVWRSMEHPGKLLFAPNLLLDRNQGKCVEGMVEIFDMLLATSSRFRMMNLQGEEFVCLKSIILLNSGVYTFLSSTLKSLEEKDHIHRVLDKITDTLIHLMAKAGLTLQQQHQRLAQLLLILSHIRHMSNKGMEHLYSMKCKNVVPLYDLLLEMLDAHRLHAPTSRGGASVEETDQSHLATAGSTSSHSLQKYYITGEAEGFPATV
# Procedure, shortened: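 Protein-fragment complementation between two human ERα ligand-binding domains (aa 310-547) in stably transfected HEK293T cells was monitored after 24 h treatment, using fluorescence intensity relative to vehicle controls.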
# [2] = target: Estrogen receptor (Homo sapiens) (UniProt P03372); assay: OT_ER_ERaERa_0480: Odyssey Thera (OT) 8-hour HEK293T Protein-Complementation Assay for Estrogen Receptor-alpha/-alpha Homodimer (AID 2283351);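 note: rise in fluorescence from reassembled reporter fragments on ERα LBD homodimer in nucleus or whole cell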
# Procedure, shortened: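 Binding reporter in which dimerisation of ERα LBD (aa 310-547) fusions reconstitutes a fluorescent reporter in HEK293T cells. Compounds incubated 8 h; mean fluorescence intensity increase versus DMSO scored.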
# [3] = target: T1, Estrogen receptor (Homo sapiens) + Estrogen receptor beta (Homo sapiens) (UniProt P03372+Q92731); assay: OT_ER_ERaERb_0480: Odyssey Thera (OT) 8-hour HEK293T Protein-Complementation Assay for Estrogen Receptor-alpha/-beta Heterodimer (AID 2283352)
# T1 sequence (P03372 whole entry, looked up, the tested form may be a part): as above
# T1 sequence (Q92731 whole entry, looked up, the tested form may be a part): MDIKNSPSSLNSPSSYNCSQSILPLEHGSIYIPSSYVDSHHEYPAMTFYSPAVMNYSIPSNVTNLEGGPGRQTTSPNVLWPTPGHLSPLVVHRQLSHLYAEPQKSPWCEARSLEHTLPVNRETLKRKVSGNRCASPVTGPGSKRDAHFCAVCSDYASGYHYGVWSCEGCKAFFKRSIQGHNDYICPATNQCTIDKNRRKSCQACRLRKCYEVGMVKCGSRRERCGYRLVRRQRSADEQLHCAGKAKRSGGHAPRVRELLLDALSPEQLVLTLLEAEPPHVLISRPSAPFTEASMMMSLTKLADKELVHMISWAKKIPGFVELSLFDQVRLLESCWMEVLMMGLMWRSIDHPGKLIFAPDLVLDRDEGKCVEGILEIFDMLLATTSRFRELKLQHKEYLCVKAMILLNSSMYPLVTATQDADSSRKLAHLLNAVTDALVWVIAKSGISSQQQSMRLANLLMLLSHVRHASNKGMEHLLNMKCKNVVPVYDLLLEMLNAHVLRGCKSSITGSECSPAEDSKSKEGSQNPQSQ
# Procedure, shortened: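 Fluorescence increase from reconstituted reporter fragments, quantified by laser scanning cytometer, reflects ER-alpha/ER-beta heterodimer formation in human HEK293T cells. Exposure 8 h; positive-direction fitting against DMSO vehicle.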
# [4] = target: T1, Estrogen receptor (Homo sapiens) + Estrogen receptor beta (Homo sapiens); assay: OT_ER_ERaERb_1440: Odyssey Thera (OT) 24-hour HEK293T Protein-Complementation Assay for Estrogen Receptor-alpha/-beta Homodimer (AID 2283356);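 note: heteromer of ER alpha and ER beta binding domains; hits raise reporter fluorescence and both agonists and antagonists give an increase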
# Procedure, shortened: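 Fragment complementation between ER alpha (310-547) and ER beta (263-489) ligand-binding domains in HEK293T cells; signal read 24 h post-dosing by laser scanning cytometer. Gain of fluorescence relative to DMSO fitted.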
# [5] = target: Estrogen receptor beta (Homo sapiens) (UniProt Q92731); assay: OT_ER_ERbERb_0480: Odyssey Thera (OT) 8-hour HEK293T Protein-Complementation Assay for Estrogen Receptor-beta/-beta Homodimer (AID 2283357);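 note: active means signal gain over DMSO baseline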
# Estrogen receptor beta (Homo sapiens), sequence (Q92731 whole entry, looked up, the tested form may be a part): as above
# Procedure, shortened: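 Cells (HEK293T, stable ER-beta LBD PCA pair) are treated 8 hours, fixed and Draq5-stained; signal is fluorescence intensity increase relative to vehicle, fitted in the gain direction.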
# [6] = target: Retinoic acid receptor alpha (Homo sapiens) (UniProt P10276); assay: NVS_NR_hRAR_Antagonist: NovaScreen (NVS) Nuclear Receptor Binding Assay for human Retinoic Acid Alpha Receptor Antagonism (RAR) (AID 2283358)
# Retinoic acid receptor alpha (Homo sapiens), sequence (P10276 whole entry, looked up): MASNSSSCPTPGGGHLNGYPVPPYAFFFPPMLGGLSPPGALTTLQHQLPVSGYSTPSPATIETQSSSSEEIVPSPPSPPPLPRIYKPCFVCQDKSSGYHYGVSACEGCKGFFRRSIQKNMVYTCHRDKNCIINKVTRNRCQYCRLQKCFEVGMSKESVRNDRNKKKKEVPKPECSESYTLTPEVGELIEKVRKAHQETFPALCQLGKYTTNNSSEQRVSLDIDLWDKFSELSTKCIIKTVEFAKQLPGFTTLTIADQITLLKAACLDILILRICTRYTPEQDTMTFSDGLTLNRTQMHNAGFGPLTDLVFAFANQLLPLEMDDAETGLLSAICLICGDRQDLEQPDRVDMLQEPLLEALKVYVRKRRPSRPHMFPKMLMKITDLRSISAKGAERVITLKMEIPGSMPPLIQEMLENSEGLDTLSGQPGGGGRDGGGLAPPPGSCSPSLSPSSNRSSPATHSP
# Procedure, shortened: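 TR-FRET, cell-free, antagonist format; 2 h incubation after dosing; DMSO = baseline; signal loss fitted; 25 uM duplicate primary, then conc. series.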
# [7] = target: guinea pig Sigma Receptor, Non-selective Binding, SIGMAR1 (gene 100135589) (UniProt Q60492); assay: NVS_OR_gSIGMA_NonSelective: NovaScreen (NVS) Nuclear Receptor Binding Assay for guinea pig Sigma Receptor, Non-selective Binding (AID 2283367)
# guinea pig Sigma Receptor, Non-selective Binding, SIGMAR1 (gene 100135589), sequence (Q60492 whole entry, looked up): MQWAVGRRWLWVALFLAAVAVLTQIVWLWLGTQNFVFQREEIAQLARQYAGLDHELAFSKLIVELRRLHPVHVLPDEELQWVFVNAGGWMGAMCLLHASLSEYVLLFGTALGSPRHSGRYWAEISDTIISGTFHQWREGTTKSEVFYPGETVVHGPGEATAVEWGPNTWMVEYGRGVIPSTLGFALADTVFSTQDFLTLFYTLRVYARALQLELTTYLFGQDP
# Procedure, shortened: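 gp brain membr., radioligand displacement, 1 h, filtration + scint. counting; DMSO = baseline; 25 uM x2 primary, conc.-response confirm.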
# PGR (gene 5241) = PGR (gene 5241) (UniProt P06401); assay: NVS_NR_hPR: NovaScreen (NVS) Nuclear Receptor Binding Assay for human Progestron Receptor (PR) (AID 2283360);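 note: active means loss of bound radioligand signal versus DMSO baseline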
# Procedure, shortened: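 T47D lysate; tritiated or iodinated radioligand; scintillation count at 18 h. DMSO = negative control/baseline. Primary: 25 uM, duplicate. Secondary: concentration series for actives.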
# [8] = target: human Thyroid Receptor Alpha (TRa), THRA (gene 7067) (UniProt P10827); assay: NVS_NR_hTRa_Antagonist: NovaScreen (NVS) Nuclear Receptor Binding Assay for human Thyroid Receptor Alpha Antagonism (TRa) (AID 2283362);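 note: activity is loss of signal relative to DMSO baseline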
# Procedure, shortened: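 Actives from a duplicate 25 uM single-point screen were retested in concentration series. The cell-free antagonist-format binding assay was read by AlphaLISA chemiluminescence at 1 h, scored as signal loss relative to DMSO.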
# [9] = target: Androgen Receptor/SRC-1 Co-activator, AR (gene 367) (UniProt P10275); assay: OT_AR_ARSRC1_0960: Odyssey Thera (OT) 16-hour HEK293T Protein-Complementation Assay for Androgen Receptor/SRC-1 Co-activator (AID 2283353);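 note: actives raise the signal above DMSO so potency reflects increased AR and SRC-1 complex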
# Androgen Receptor/SRC-1 Co-activator, AR (gene 367), sequence (P10275 whole entry, looked up, the tested form may be a part): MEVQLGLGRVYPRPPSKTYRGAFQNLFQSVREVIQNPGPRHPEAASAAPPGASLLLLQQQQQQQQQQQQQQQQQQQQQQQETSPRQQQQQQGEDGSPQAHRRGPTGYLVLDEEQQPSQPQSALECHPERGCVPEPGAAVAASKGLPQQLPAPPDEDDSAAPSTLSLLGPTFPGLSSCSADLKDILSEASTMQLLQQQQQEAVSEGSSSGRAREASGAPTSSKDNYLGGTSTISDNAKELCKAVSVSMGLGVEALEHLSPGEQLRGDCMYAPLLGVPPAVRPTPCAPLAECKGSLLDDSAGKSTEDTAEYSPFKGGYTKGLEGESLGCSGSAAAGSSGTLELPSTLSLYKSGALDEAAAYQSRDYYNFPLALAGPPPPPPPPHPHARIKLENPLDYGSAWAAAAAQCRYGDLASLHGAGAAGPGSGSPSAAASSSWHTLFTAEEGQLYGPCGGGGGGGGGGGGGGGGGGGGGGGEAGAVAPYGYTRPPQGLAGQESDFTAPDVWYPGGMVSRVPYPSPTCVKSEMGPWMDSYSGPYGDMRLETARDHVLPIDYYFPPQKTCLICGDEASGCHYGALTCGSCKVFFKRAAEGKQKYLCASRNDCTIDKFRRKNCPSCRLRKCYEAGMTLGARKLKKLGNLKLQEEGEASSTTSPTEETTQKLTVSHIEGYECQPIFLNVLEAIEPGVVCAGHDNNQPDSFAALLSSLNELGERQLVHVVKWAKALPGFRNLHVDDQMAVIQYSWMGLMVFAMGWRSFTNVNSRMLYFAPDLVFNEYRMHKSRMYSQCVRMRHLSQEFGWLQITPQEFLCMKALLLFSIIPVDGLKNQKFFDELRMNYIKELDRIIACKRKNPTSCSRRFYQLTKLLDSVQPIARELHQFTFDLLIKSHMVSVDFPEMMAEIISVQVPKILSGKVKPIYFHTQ
# Procedure, shortened: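 Interaction of AR with SRC-1 was followed by YFP fragment complementation in HEK293T cells after 16 h of dosing. Gain of nuclear-over-cytoplasmic 488 nm fluorescence against DMSO controls defined activity.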
# [10] = target: Androgen Receptor/SRC-1 Co-activator, AR (gene 367) (UniProt P10275); assay: OT_AR_ARSRC1_0480: Odyssey Thera (OT) 8-hour HEK293T Protein-Complementation Assay for Androgen Receptor/SRC-1 Co-activator (AID 2283354);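 note: hits raise the complementation signal above DMSO so AC50 marks enhancers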
# Procedure, shortened: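 Measures AR/SRC-1 binding by Venus YFP fragment complementation in HEK293T stable lines at 8 h post-dose. Imaging quantifies the 488nm nucleus/cytoplasm ratio in ≥400 cells; DMSO defines baseline.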
# [11] = target: rat Mineralocorticoid Receptor (MR), Nr3c2 (gene 25672) (UniProt P22199); assay: NVS_NR_rMR: NovaScreen (NVS) Nuclear Receptor Binding Assay for rat Mineralocorticoid Receptor (MR) (AID 2283355)
# rat Mineralocorticoid Receptor (MR), Nr3c2 (gene 25672), sequence (P22199 whole entry, looked up): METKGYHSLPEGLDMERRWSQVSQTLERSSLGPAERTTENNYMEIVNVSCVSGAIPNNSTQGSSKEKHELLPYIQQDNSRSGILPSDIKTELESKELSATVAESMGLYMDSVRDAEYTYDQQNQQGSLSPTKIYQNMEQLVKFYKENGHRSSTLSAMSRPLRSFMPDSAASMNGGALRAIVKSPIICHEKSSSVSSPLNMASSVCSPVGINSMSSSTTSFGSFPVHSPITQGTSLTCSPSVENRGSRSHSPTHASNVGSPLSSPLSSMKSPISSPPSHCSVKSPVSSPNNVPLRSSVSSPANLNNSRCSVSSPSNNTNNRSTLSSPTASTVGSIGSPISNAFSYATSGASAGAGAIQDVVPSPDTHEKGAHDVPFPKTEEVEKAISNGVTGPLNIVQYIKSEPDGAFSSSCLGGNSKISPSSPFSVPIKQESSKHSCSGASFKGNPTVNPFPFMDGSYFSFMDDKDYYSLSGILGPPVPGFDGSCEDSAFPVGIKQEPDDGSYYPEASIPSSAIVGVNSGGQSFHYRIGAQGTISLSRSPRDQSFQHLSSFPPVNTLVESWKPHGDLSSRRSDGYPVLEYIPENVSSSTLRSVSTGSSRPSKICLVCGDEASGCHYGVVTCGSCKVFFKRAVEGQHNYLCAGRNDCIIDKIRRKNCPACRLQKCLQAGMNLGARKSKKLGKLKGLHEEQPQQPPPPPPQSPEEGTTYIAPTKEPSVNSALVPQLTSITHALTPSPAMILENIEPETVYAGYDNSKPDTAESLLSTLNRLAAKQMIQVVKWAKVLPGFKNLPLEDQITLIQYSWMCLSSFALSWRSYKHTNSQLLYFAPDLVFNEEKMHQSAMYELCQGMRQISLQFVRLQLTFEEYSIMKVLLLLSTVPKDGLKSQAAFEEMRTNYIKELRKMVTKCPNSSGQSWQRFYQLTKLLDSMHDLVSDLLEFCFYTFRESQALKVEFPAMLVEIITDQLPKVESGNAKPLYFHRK
# Procedure, shortened: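 Adrenalectomized rat brain supernatant was dosed with test chemical, then radioligand binding was measured by scintillation counting at 24 h. Initial testing ran in duplicate at 25 uM, followed by concentration series for actives.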
# [12] = target: human Peroxisome Proliferator-activated Receptor alpha (PPARa), PPARA (gene 5465) (UniProt Q07869); assay: NVS_NR_hPPARa: NovaScreen (NVS) Nuclear Receptor Binding Assay for human Peroxisome Proliferator-activated Receptor alpha (PPARa) (AID 2283359);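 note: activity means loss of TR-FRET signal versus DMSO baseline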
# Procedure, shortened: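 Chemicals were first screened in duplicate at 25 uM, and active ones were retested across concentration series. Binding was monitored by TR-FRET one hour after dosing, with decreased signal against DMSO counted as activity.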
# [13] = target: Glucocorticoid receptor (Homo sapiens) (UniProt P04150); assay: NVS_NR_hGR: NovaScreen (NVS) Nuclear Receptor Binding Assay for human Glucocorticoid Receptor (GR) (AID 2283363);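 for AC50: activity is loss of specific radioligand binding signal relative to DMSO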
# Procedure, shortened: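 Competitive displacement of a labelled ligand was measured on cell-free receptor preparations after 16 h exposure. Initial testing used 25 uM in duplicate with plate controls; confirmed actives went into concentration series.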
# [14] = target: rat Androgen Receptor (AR), Ar (gene 24208) (UniProt P15207); assay: NVS_NR_rAR: NovaScreen (NVS) Nuclear Receptor Binding Assay for rat Androgen Receptor (AR) (AID 2283366)
# Procedure, shortened: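 Cell-free radioligand binding on extracts of prostate from testosterone-pretreated rats, read by filter-based scintillation counting 18 h after dosing. Loss of bound signal fitted positively versus DMSO; primary screen in duplicate at 25 uM, actives followed up in concentration series.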
# [15] = target: Nuclear receptor subfamily 1 group I member 2 (Homo sapiens) (UniProt O75469); assay: NVS_NR_hPXR: NovaScreen (NVS) Nuclear Receptor Binding Assay for human Pregnane X Receptor (PXR) (AID 2283365);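 note: a drop in FRET signal versus DMSO baseline means the compound binds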
# Procedure, shortened: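 Human PXR binding measured by TR-FRET in a cell-free format, 2 h exposure. Single-concentration duplicates at 25 uM preceded concentration-response retests of actives; endpoint fitted positively relative to DMSO, loss of signal indicating binding.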
smiles,measurement,setting,value
CC1(C)C(C(=O)OC(C#N)c2cccc(Oc3ccccc3)c2)C1(C)C (configuration not stated),outcome,[1],inactive
same,outcome,[2],inactive
same,outcome,[3],inactive
same,outcome,[4],inactive
same,outcome,[5],inactive
O=C(O)c1c(Cl)ccc2cc(Cl)cnc12,outcome,[1],inactive
same,outcome,[2],inactive
same,outcome,[3],inactive
same,outcome,[4],inactive
same,outcome,[5],inactive
CCOc1nc(F)cc2nc(S(=O)(=O)Nc3c(Cl)cccc3Cl)nn12,outcome,[1],inactive
same,outcome,[2],inactive
same,outcome,[3],inactive
same,outcome,[4],inactive
same,outcome,[5],inactive
O=C1C2CC=CCC2C(=O)N1SC(Cl)(Cl)Cl (configuration not stated),outcome,[1],inactive
same,outcome,[2],inactive
same,outcome,[3],inactive
same,outcome,[4],inactive
same,outcome,[6],inactive
COc1cc(Cl)c(OC)cc1Cl,outcome,[1],inactive
same,outcome,[2],inactive
same,outcome,[3],inactive
same,outcome,[4],inactive
same,outcome,[5],inactive
N#CN=C1SCCN1Cc1ccc(Cl)nc1,outcome,[1],inactive
same,outcome,[2],inactive
same,outcome,[7],inactive
C=C(C)CN(CC)c1c([N+](=O)[O-])cc(C(F)(F)F)cc1[N+](=O)[O-],outcome,[1],inactive
same,outcome,[2],inactive
same,AC50,[3],50 µM (active)
same,AC50,[4],79.2 µM (active)
same,outcome,[5],inactive
CN=C=S,outcome,[1],inactive
same,outcome,[2],inactive
same,outcome,[6],inactive
same,outcome,PGR (gene 5241),inactive
same,outcome,[8],inactive
CCOc1cc(C(C)(C)C)ccc1C1COC(c2c(F)cccc2F)=N1 (configuration not stated),outcome,[1],inactive
same,outcome,[3],inactive
same,AC50,[9],20.1 µM (active)
same,AC50,[10],20.4 µM (active)
same,outcome,[11],inactive
same,outcome,[4],inactive
same,outcome,[5],inactive
same,outcome,[6],inactive
Cn1c(-c2ccccc2)cc(-c2ccccc2)[n+]1C,outcome,[1],inactive
same,outcome,[2],inactive
same,outcome,[3],inactive
same,outcome,[5],inactive
same,AC50,[7],0.133 µM (active)
CCN(CC)C(=O)C(C)Oc1cccc2ccccc12 (configuration not stated),outcome,[1],inactive
same,outcome,[2],inactive
same,outcome,[3],inactive
same,outcome,[4],inactive
same,outcome,[5],inactive
same,AC50,[7],18.8 µM (active)
COc1ccc(-c2ccccc2)cc1NNC(=O)OC(C)C,outcome,[1],inactive
same,outcome,[3],inactive
same,outcome,[9],inactive
same,outcome,[10],inactive
same,outcome,[11],inactive
same,outcome,[4],inactive
same,outcome,[5],inactive
Cc1ccc(N=CN(C)C=Nc2ccc(C)cc2C)c(C)c1,outcome,[1],inactive
same,outcome,[2],inactive
same,outcome,[4],inactive
same,outcome,[5],inactive
same,outcome,[6],inactive
CC(C)Nc1nc(Cl)nc(NC(C)C)n1,outcome,[1],inactive
same,outcome,[3],inactive
same,outcome,[4],inactive
CCOC(=O)C(C)OC(=O)c1cc(Oc2ccc(C(F)(F)F)cc2Cl)ccc1[N+](=O)[O-] (configuration not stated),outcome,[1],inactive
same,outcome,[2],inactive
same,outcome,[3],inactive
same,outcome,[4],inactive
same,outcome,[5],inactive
same,outcome,[6],inactive
same,outcome,[12],inactive
same,outcome,PGR (gene 5241),inactive
same,outcome,[8],inactive
same,outcome,[13],inactive
same,outcome,[7],inactive
CCCCOCN(C(=O)CCl)c1c(CC)cccc1CC,outcome,[1],inactive
same,outcome,[2],inactive
same,AC50,[9],21.8 µM (active)
same,AC50,[10],50 µM (active)
same,outcome,[4],inactive
same,outcome,[5],inactive
same,AC50,[13],8.18 µM (active)
same,outcome,[14],inactive
CS(=O)(=O)c1cc(C(F)(F)F)ccc1C(=O)c1cnoc1C1CC1,outcome,[1],inactive
same,outcome,[2],inactive
same,outcome,[3],inactive
same,outcome,[4],inactive
same,outcome,[5],inactive
same,outcome,[6],inactive
COC(=O)NC(=S)Nc1ccccc1NC(=S)NC(=O)OC,outcome,[1],inactive
same,outcome,[2],inactive
same,outcome,[3],inactive
same,outcome,[4],inactive
same,outcome,[5],inactive
CCNP(=S)(OC)O/C(C)=C/C(=O)OC(C)C (configuration not stated),outcome,[1],inactive
same,outcome,[2],inactive
same,outcome,[4],inactive
same,outcome,[5],inactive
same,outcome,[15],inactive
